Most compounds without a hit are left out; they make up all but 2.5% or so of the library.
LMP1 NFkB inh = Epstein-Barr LMP1 NF-kappaB reporter inhibition; LMP1-induced NF-kappaB luciferase reporter cells, luminescence; inhibition, % at 12.5 µM; 350,000 tested, 0.69% active; AID 504558; in the data active means inhibition above about 41%;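 further: 0% = neutral control wells and 100% = reference inhibitor control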
TWEAK Fn14 block = TWEAK-Fn14 signaling inhibition. inhibition, % at 10 µM. TWEAK-stimulated Fn14 reporter cells, luciferase luminescence, 8 h. 360,000 tested, 2% active; in the data active means inhibition above about 50%
LGR2 inh = Drosophila LGR2 receptor signaling inhibition. HEK293 LGR2, CRE-luciferase, bursicon-stimulated, 4 h. inhibition, % at 9.99 µM. 380,000 tested, 0.35% active. AID 720647;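 active means drop in luminescence signal, shown as inhibition above about 50% in the replicate tests, limit read from the data, passing the limit was not always enough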;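 further: agonist challenge used bursicon conditioned medium at about half maximal strength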
EWS-Fli inh = inhibitors of EWS/Fli oncoprotein transcriptional activity; 350,000 tested, 0.67% active; A673 NR0B1-luciferase reporter, viability-normalised; inhibition, % at 12.6 µM;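 active means mean inhibition of at least 50% after viability correction, with every replicate also passing that limit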;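 further: firefly luciferase signal divided by Alamar Blue viability fluorescence both relative to DMSO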
TROY signal inh = TROY signaling inhibition | Q293 LMP1-TROYcd NF-kB luciferase reporter, 4 h | inhibition, % at 10 µM | 360,000 tested, 0.98% active | AID 1347056;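 active means compounds whose plate-normalised and pattern-corrected inhibition of the luciferase reporter signal at the single screening dose is 50% or more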
Starred values were filed as active, the others as inactive; . = not tested or not shown.

SMILES	LMP1 NFkB inh	TWEAK Fn14 block	LGR2 inh	EWS-Fli inh	TROY signal inh
COc1ccc(N(C(=O)c2ccco2)S(=O)(=O)c2cc(Cl)c(Cl)cc2Cl)cc1	3	25	.	.	54*
CN(C)c1ccc(/C=N/n2ncc3ccccc32)cc1	-34	54*	.	.	23
CC(C)n1cc(CN2CCCC(CO)(Cc3cccc(Cl)c3)C2)cn1 (configuration not stated)	-2	12	-5	6	51*
CC(NC(=O)/C(C#N)=C/c1ccco1)c1ccccc1 (configuration not stated)	-4	-3	0	-1	1
COC(=O)c1cccc(NC(=O)c2cc3ccccc3o2)c1	-21	102*	.	84*	69*
Cc1[nH]n(-c2nc(-c3ccc(Cl)cc3)cs2)c(=O)c1N=Nc1ccc(O)cc1	-42	88*	2	41	41
C[C@H](CO)N1C[C@H](C)[C@@H](CN(C)Cc2ccc(Cl)c(Cl)c2)Oc2ccc(NS(=O)(=O)c3ccc(F)cc3)cc2CC1=O	.	.	12	3	.
C/C=C/c1ccc2c(c1)O[C@H](CN(C)Cc1ccccn1)[C@@H](C)CN([C@@H](C)CO)S2(=O)=O	.	.	1	5	.
C=C1[C@@H](O)[C@H](CC(C)C)N(Cc2ccccc2Br)S1(=O)=O	-15	79*	48	15	18
O=C(Nc1cc(Cl)cc(Cl)c1)c1cccc(OC(F)F)c1	3	60*	-2	.	39
O=C(CC(F)(F)F)N1C[C@@H]2[C@H](c3ccccc31)[C@@H](CO)N2C(=O)C1CC1	.	.	-1	1	.
CC(C)c1ccccc1-n1c(SCC(=O)N2CCc3ccccc3C2)nc2ccccc2c1=O	-2	46	30	13	54*
CC(=O)c1c(N2CCOCC2)[nH]c(-c2ccccc2)nc1=S	-2	15	-10	2	67*
Cc1cc2nc(NCCCO)n(CC(=O)c3cc(C(C)(C)C)c(O)c(C(C)(C)C)c3)c2cc1C	0	61*	1	26	48
COc1ccc(C2=C(CN(C)C)C(c3ccccc3)c3ccccc3O2)cc1 (configuration not stated)	78*	3	.	.	4
COc1ccccc1Cn1c(=O)c2ccccc2n2c(Sc3ncnc4sccc34)nnc12	13	89*	.	.	47
O=C(CSc1nnc(NC2CCCCC2)s1)Nc1ccc2c(c1)C(=O)c1ccccc1C2=O	-37	19	-58	-68	-33
CC(=O)[C@]12O[C@@]3(COC[C@H](c4ccccc4)N3C1=O)[C@H]1C(=O)N(c3ccccc3)C(=O)[C@H]12	.	.	.	-13	.
CCN(CC)S(=O)(=O)c1cccc(NC(=O)CC2CCCC2)c1	4	-6	9	4	-20
O=C(C[C@@H]1C[C@H]2c3cc(NC(=O)c4ccc5c(c4)OCO5)ccc3O[C@H]2[C@H](CO)O1)NCCc1ccccc1	.	.	14	-6	.
Cc1nc2cc(-c3ccccc3)nn2c(N)c1-c1ccccc1	-14	74*	7	6	73*
CC(=O)c1ccc(N2CCN(Cc3cc(=O)n4c(-c5ccccc5)csc4n3)CC2)cc1	8	17	-9	15	12
COc1ccc(C(CNC(=O)c2ccco2)N2CCOCC2)cc1 (configuration not stated)	-12	-30	9	-8	-4
CNC[C@@H]1OCCCC[C@H](C)Oc2ccc(NS(=O)(=O)c3ccc(F)cc3)cc2C(=O)N([C@@H](C)CO)C[C@H]1C	.	.	-12	1	.
C/C(=N\Nc1nc2c(s1)CCCC2)c1ccc(Cl)cc1	-42	55*	.	.	31
SMILES	LMP1 NFkB inh	TWEAK Fn14 block	LGR2 inh	EWS-Fli inh	TROY signal inh
Cc1ccc(S(=O)(=O)N(C)C[C@@H]2OCCCC[C@@H](C)Oc3ccc(NC(=O)CCCN(C)C)cc3C(=O)N([C@@H](C)CO)C[C@H]2C)cc1	.	.	-13	-9	.
CC(C)[C@H](N[C@@H](C)c1ccccc1)c1c(O)ccc2ccccc12	66*	5	-3	8	20
COc1cc2ccccc2cc1C(=O)O	-4	-12	.	.	-16
Cc1cc(C(F)(F)F)c(C#N)c(SCC(=O)Nc2nc3cc(Br)ccc3s2)n1	-5	79*	-31	-11	72*
O=S1(=O)C=C(Sc2nc3cc(Cl)ccc3o2)c2ccccc21	-9	64*	.	.	28
COC(=O)NC(=C(Cl)Cl)S(=O)(=O)c1ccccc1	-137	69*	11	.	0
CCN1c2cccc3cccc(c23)S1(=O)=O	-7	-13	20	.	-11
O=C(Nc1cc(F)ccc1F)N[C@@H]1CC[C@H](CCn2cc(C3CCCC3)nn2)O[C@@H]1CO	.	.	13	6	.
O=C(COC(=O)CCc1c[nH]c2ccccc12)NCc1ccc(Cl)cc1	46*	-22	-13	5	2

Screens (PubChem BioAssay)
